Compound activity as filed in PubChem BioAssay.
An excerpt weighted towards active compounds, which were near 8.1% of everything screened.
MCF10A rerep = induces DNA re-replication in MCF 10a normal breast cells. MCF 10A DNA re-replication, Hoechst nuclear intensity, 48 h. Potency, µM (series often up to 46.1 µM), for inactives: at the top dose activity, positive = re-replication, most hits filed as activators. actives 2.9% (n = 350,000). AID 624296; note: % of control where 0% means no effect; nearly all actives have a fitted effect of over 50% in size
KB-V1 MDR tox = kills drug-selected multidrug resistant KB-V1 cells; KB-V1 MDR cells viability, CellTiter-Glo, 72 h; Potency, µM (doses to about 46.1 µM), actives largely listed as cytotoxic; actives 3.4% (n = 400,000); note: % is set by controls: 0 for no effect and ±100 for the full control effect; nearly all actives have a fitted effect of over 60% in size
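Cytotoxicity toward P-gp-expressing KB-V1 cells was determined as loss of CellTiter-Glo luminescence after 72 h at 37 degrees C. Compounds were tested in quantitative HTS format across a concentration range, with curves fitted to normalized data.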
KB-3-1 tox = KB-3-1 parental cell cytotoxicity | KB-3-1 viability, CellTiter-Glo ATP luminescence, 72 h | Potency, µM (doses to about 46.1 µM), actives largely listed as cytotoxic | actives 1.4% (n = 400,000); note: % is set by controls: 0 for no effect and ±100 for the full control effect; nearly all actives have a fitted effect of over 60% in size
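Viability of parental KB-3-1 cells, measured by CellTiter-Glo luminescence, followed a 72 h incubation at 37 °C with pinned compounds in phenol-red-free DMEM containing 10% FBS.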
SW480 rerep = induces DNA re-replication in SW480 colon adenocarcinoma cells; SW480 DNA re-replication, Hoechst DNA content imaging, 48 h; Potency, µM (titrated, usually from 46.1 µM), for inactives: top-dose re-replication activation, usual class: activators; actives 1.8% (n = 340,000); note: % of control where 0% means no effect; nearly all actives have a fitted effect of over 55% in size
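250 cells/well; 23 nL cpd via pin tool; 48 hr, 37 C, 5% CO2; Hoechst 40 min; imager read of total nuclear intensity, ex 405/em 500-530 nm.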
ELG1 repair inh = blocks ELG1-dependent DNA repair in HEK293T cells; HEK293T ELG1-luciferase reporter, luminescence, 16 h; DNA damage induced by 5-fluorouridine; AID 504467; Potency, µM (series often up to 46.1 µM), for inactives: top-dose activity change, negative = inhibition, actives largely listed as inhibitors; actives 2.3% (n = 330,000); note: % is set by controls: 0 for no effect and ±100 for the full control effect; nearly all actives have a fitted effect of over 55% in size
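DMSO vehicle served as the neutral condition. Each well held 2,000 cells given 5-fluorouridine plus compound; after 16 hr at 37 °C/5% CO2, ONE-Glo was added and luciferase measured 30 min later.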
Starred values were filed as active, the others as inactive; i = inactive; ? = inconclusive; · = no result shown; [ ] = remark or other dose. Calls come from the whole dose curve; as a rule, active = well fitted curve in the direction sought with a large enough effect; inconclusive = small, poorly fitted or top-dose-only effect, or another doubt; inactive = no such curve, though single readings can be large; an effect the other way counts as inactive or inconclusive. Potency is the fitted concentration of half-maximal effect.

SMILES	MCF10A rerep	KB-V1 MDR tox	KB-3-1 tox	SW480 rerep	ELG1 repair inh
Fc1ccccc1Cc1cn2cc(-c3ccc(Cl)cc3)nc2s1	·	i	i	·	·
COc1ccccc1N1CCN(c2ncnc3sc(C(=O)NCC4CCCO4)c(C)c23)CC1 (stereo not given)	4.8%	i	i	2.3%	9.2µM*
Cc1onc(-c2ccccc2)c1C(=O)OCC(=O)Nc1ccc2c(c1)OCO2	-0.6%	?	i	-6.7%	-22.3%
COc1ccccc1Nc1nc(-c2ccccc2O)nc2ccccc12	7.3%	i	i	21.7%	?
N#Cc1ccc(-c2ccc(Cl)cc2)nc1SCC(=O)c1cccc(Cl)c1	-1.7%[9.22 µM]	?	?	-22.3%	?
CCN1C(=O)S/C(=C/c2c(OCc3ccc(C(=O)O)cc3)ccc3ccccc23)C1=O	6.51µM*	i	i	-404.6%	?
CC#CC[N+](C)(C)CCCCCCCC	3.7%	i	18.4µM*	-0.2%	?
COc1ccc(NC(=O)N(C)[C@H]2C[C@H]3c4[nH]c5ccc(-c6ccc7c(c6)OCO7)cc5c4CCN3C[C@H]2[C@H](C)O)cc1	·	i	?	·	·
COc1cccc(-c2cnc3cccnn23)c1	·	i	i	·	·
O=C(Nc1ccc(C2CC2(Cl)Cl)cc1)c1ccccc1Br (stereo not given)	?	18.4µM*	i	2.0%	?
Cc1ccc2nc(-c3ccc(NC(=O)C4CCCO4)cc3)[nH]c2c1 (stereo not given)	3.1%	9.2µM*	i	-6.4%	?
Cc1onc(-c2ccccc2)c1C(=O)Nc1ncc([N+](=O)[O-])s1	?	23.1µM*	?	13.7%	3.66µM*
O=C(Nc1ccc(-c2nc3ccccc3o2)cc1)C1CCCO1 (stereo not given)	24.6%	10.3µM*	?	0.5%	?
O=C(c1cccc(C(F)(F)F)c1)N1CCC(O)(CS(=O)(=O)Cc2ccccc2)CC1	0.2%	i	i	-13.4%	-4.9%
CC(C)(C)NC(=O)NC(=O)COC(=O)c1ccc(OC(F)F)cc1	1.9%	i	i	1.5%	-4.9%
CCc1ccc(NC(=O)C2CCN(S(=O)(=O)c3ccc4[nH]c5c(c4c3)CCCCC5)CC2)cc1	·	i	?	·	·
CCCCc1nc(NCCNC(=O)c2ccco2)c(C#N)c2c1CSC(C)(C)C2	?	2.31µM*	i	?	14.6µM*
O=C(Nc1cccc2cccnc12)c1ccc2c(c1)OCCO2	?	13µM*	i	0.3%	?
CCn1c(SCc2nc3ccccc3c(=O)[nH]2)nnc1-c1ccncc1	0.6%	i	i	-28.1%	2.2%
N#Cc1sc2nccc(Nc3ccccc3)c2c1N	?	i	i	23.1µM*	·
Nc1nc(Nc2ccccc2)nc(NC2CCCCC2)c1[N+](=O)[O-]	?	?	?	9.2µM*	?
CCN(CC)C(=O)CSc1nc2c(sc(=S)n2Cc2ccco2)c(=O)n1-c1ccccc1	4.9%	8.2µM*	i	12.8%	?
O=C(NC(c1ccccc1)c1ccccc1)C1(c2cccs2)CCOCC1	-0.1%	5.17µM*	i	-0.1%	-9.4%
CCOCCCNC(=O)c1cn(C)c2ccc(S(=O)(=O)N3CCCCC3)cc2c1=O	0.4%	i	?	-32.6%	-4.2%
CCCc1nn2c(=O)cc(CSCC(=O)Nc3nnc(C(C)C)s3)nc2s1	-35.3%	i	i	-1.3%	14.2%
O=C(Nc1ccc(CN2CCOCC2)cc1)c1ccc(Br)o1	2.4%	i	i	?	?
COc1cccc(-c2csc(N3CCN(C(=S)Nc4ccccc4OC)CC3)n2)c1	8.2µM*	?	i	-3.3%	-6.0%
COc1cc(C(=O)OCC(C)=O)ccc1OCc1c(C)noc1C	20.6µM*	?	14.6µM*	16.4µM*	?
COc1ccccc1NS(=O)(=O)c1cc(NC(=O)c2cc(F)c(F)c(F)c2F)ccc1N1CCOCC1	?	i	i	-4.3%	1.5%
CN(C)S(=O)(=O)c1cccc(N=c2scc(-c3ccc4c(c3)NC(=O)CO4)n2CC2CCCO2)c1 (stereo not given)	9.0%	16.4µM*	?	1.6%	23.1µM*
